# Source: PubChem BioAssay (EPA / NIEHS)
# Inconclusive results are not listed. Calls of active or inactive are those of the source. Rule for the calls, unless noted: active = hit-call score of the fitted dose curve at least 0.9, where 1 is the maximum; inactive = score below 0.9.
# Columns and labels:
# [1] = CPHEA_Stoker_NIS_Cytotoxicity: Cytotoxicity Assessment for CPHEA's Radioactive Iodide Uptake (RAIU) Assay for Sodium/Iodide Symporter (NIS) Inhibition, Stoker and Laws Labs (AID 2283897; active = hit-call score of the fitted dose curve at least 0.9, where 1 is the maximum;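 for AC50: active means loss of ATP signal versus DMSO meaning cytotoxicity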)
# Outline: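 hNIS-HEK293T-EPA cells, human NIS expressed in HEK293T, treated 2 h with chemicals (0.001–100 uM, 0.5% final DMSO). ATP content read by CellTiter-Glo luminescence; loss of signal analysed relative to DMSO.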
# THRA (gene 7067) = THRA (gene 7067) (UniProt P10827); assay: TOX21_TRA_COA_Agonist_Followup_ratio: Tox21 Thyroid Hormone Receptor alpha Agonism through Coactivator Recruitment Follow-Up Assay, Ratio (AID 2283948)
# THRA (gene 7067), sequence (P10827 whole entry, looked up, the tested form may be a part): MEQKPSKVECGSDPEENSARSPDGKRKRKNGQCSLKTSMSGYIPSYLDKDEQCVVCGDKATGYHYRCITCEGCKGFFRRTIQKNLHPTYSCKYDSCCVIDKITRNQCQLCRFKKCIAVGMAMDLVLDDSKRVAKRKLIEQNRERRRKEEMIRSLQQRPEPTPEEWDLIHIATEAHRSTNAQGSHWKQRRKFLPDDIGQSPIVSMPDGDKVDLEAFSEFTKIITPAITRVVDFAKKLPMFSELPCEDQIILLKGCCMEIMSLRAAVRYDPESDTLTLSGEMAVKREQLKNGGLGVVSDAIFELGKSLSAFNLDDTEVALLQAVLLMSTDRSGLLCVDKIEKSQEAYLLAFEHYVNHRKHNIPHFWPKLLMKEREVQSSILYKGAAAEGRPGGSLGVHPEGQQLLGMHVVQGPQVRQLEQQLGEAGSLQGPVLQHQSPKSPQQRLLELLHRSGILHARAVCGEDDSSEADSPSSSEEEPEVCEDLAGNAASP
# Outline: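 GST-TRa LBD 2.5 nM + 0.10% BSA + cpd; add fluorescein-SRC-2 200 nM, Tb-anti-GST 2 nM. TR-FRET ex 340, em 520/495 ratio. Norm: DMSO 0%, T3 100%; gain-of-signal fit.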
# [2] = CEETOX_H295R_OHPREG_noMTC: CeeTox H295R High-throughput Steroidogenesis Assay for OH-Pregnenolone (OHPREG), maximum tolerated concentration (MTC) filtered results only (AID 2283912); settings: actives raise or lower the signal
# Outline: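 Steroidogenesis in H295R cells (OECD 456, modified): after 48 h forskolin priming and 48 h chemical treatment, secreted 17alpha-hydroxypregnenolone is measured by HPLC-MS/MS. Activity is fitted in both directions against DMSO; concentrations are not filtered by MTT-based MTC.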
# [3] = CEETOX_H295R_OHPROG_noMTC: CeeTox H295R High-throughput Steroidogenesis Assay for OH-Progesterone (OHPROG), maximum tolerated concentration (MTC) filtered results only (AID 2283914); settings: actives raise or lower the signal
# Outline: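 Forskolin 10 uM, 48 h prestim → test cmpd in DMSO (0.1% final), 48 h → medium MTBE extraction → LC-MS/MS quant of 17alpha-OH-progesterone. Bidirectional fit vs DMSO; no MTT-based MTC filtering.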
# [4] = CEETOX_H295R_PROG_noMTC: CeeTox H295R High-throughput Steroidogenesis Assay for Progesterone (PROG), maximum tolerated concentration (MTC) filtered results only (AID 2283920); settings: actives raise or lower the signal
# Outline: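 H295R cells; forskolin 10 uM x 48 h prestim; test cpd 48 h, 0.1% DMSO final; media progesterone via LC-MS/MS; bidirectional fit vs DMSO; no MTT-based MTC filter applied.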
# [5] = CEETOX_H295R_11DCORT_noMTC: CeeTox H295R High-throughput Steroidogenesis Assay for 11-Deoxycortisol (11DCORT), maximum tolerated concentration (MTC) filtered results only (AID 2283911); settings: actives raise or lower the signal
# Outline: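 H295R, OECD 456-based; 10 uM forskolin 48 h → compound (0.1% DMSO) 48 h → medium extracted, 11DCORT by LC-MS/MS. Gain/loss vs DMSO control, all concentrations kept regardless of MTT viability.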
# [6] = CEETOX_H295R_CORTISOL_noMTC: CeeTox H295R High-throughput Steroidogenesis Assay for Cortisol, maximum tolerated concentration (MTC) filtered results only (AID 2283916); settings: actives raise or lower the signal
# Outline: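 Cortisol secretion measured by LC-MS/MS after 48 h chemical treatment (final 0.1% DMSO) of forskolin-primed (10 uM, 48 h) H295R cells; gain or loss fitted relative to DMSO, without maximum-tolerated-concentration filtering.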
# [7] = CEETOX_H295R_CORTIC_noMTC: CeeTox H295R High-throughput Steroidogenesis Assay for Corticosterone (CORTIC), maximum tolerated concentration (MTC) filtered results only (AID 2283917); settings: actives raise or lower the signal
# Outline: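 Following OECD 456 with minor changes, H295R cultures received 10 uM forskolin for 48 h, then test chemical at 0.1% DMSO for 48 h. Media steroids were extracted and measured by LC-MS/MS.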
# [8] = CEETOX_H295R_DOC_noMTC: CeeTox H295R High-throughput Steroidogenesis Assay for DOC, maximum tolerated concentration (MTC) filtered results only (AID 2283918); settings: actives raise or lower the signal
# Outline: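 11-Deoxycorticosterone secreted by human adrenal H295R cells quantified by HPLC-MS/MS after 48 h chemical exposure (0.1% DMSO), following 48 h 10 uM forskolin prestimulation. Concentrations not filtered by MTT-derived MTC; bidirectional fitting.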
# [9] = CEETOX_H295R_ESTRADIOL_noMTC: CeeTox H295R High-throughput Steroidogenesis Assay for Estradiol, maximum tolerated concentration (MTC) filtered results only (AID 2283919); settings: actives raise or lower the signal
# Outline: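 H295R human adrenal cells pre-stimulated 48 h with 10 uM forskolin, then exposed 48 h to chemical (0.1% DMSO final). Estradiol in medium measured by HPLC-MS/MS after MTBE extraction and dansyl derivatization; bidirectional fit versus DMSO, concentrations not MTT-filtered.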
# [10] = CEETOX_H295R_ESTRONE_noMTC: CeeTox H295R High-throughput Steroidogenesis Assay for Estrone, maximum tolerated concentration (MTC) filtered results only (AID 2283921); settings: actives raise or lower the signal
# Outline: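 H295R cells prestimulated 48 h with 10 uM forskolin, then exposed 48 h to chemical in 0.1% DMSO; medium estrone measured by HPLC-MS/MS after MTBE extraction and dansyl derivatization, fitted bidirectionally versus DMSO without MTT-based MTC filtering.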
# [11] = CEETOX_H295R_ANDR_noMTC: CeeTox H295R High-throughput Steroidogenesis Assay for Androstenedione (ANDR), maximum tolerated concentration (MTC) filtered results only (AID 2283915); settings: actives raise or lower the signal
# Outline: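 H295R cells, passage 10 or below, prestimulated 48 h with 10 uM forskolin, then exposed 48 h to chemical in 0.1% DMSO. Medium androstenedione extracted with MTBE, quantified by HPLC-MS/MS; concentrations not MTC-filtered; bidirectional fit versus DMSO.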
# [12] = CEETOX_H295R_TESTO_noMTC: CeeTox H295R High-throughput Steroidogenesis Assay for Testosterone (TESTO), maximum tolerated concentration (MTC) filtered results only (AID 2283924); settings: actives raise or lower the signal
# Outline: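 H295R cells prestimulated 48 h with 10 uM forskolin, then exposed 48 h to chemicals in 0.1% DMSO final. Testosterone in medium quantified by MTBE extraction and HPLC-MS/MS; bidirectional fit versus DMSO, concentrations […] filtered by MTT-based maximum tolerated concentration.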
# PGR (gene 5241) [13] = biological target: PGR (gene 5241) (UniProt P06401); assay: TOX21_PR_BLA_Followup_Antagonist_ratio: Tox21 HEK293 Progesterone Receptor (PR) Antagonism Beta-lactamase Follow-Up Assay, Ratio (AID 2283934; active = hit-call score of the fitted dose curve at least 0.9, where 1 is the maximum)
# PGR (gene 5241), sequence (P06401 whole entry, looked up): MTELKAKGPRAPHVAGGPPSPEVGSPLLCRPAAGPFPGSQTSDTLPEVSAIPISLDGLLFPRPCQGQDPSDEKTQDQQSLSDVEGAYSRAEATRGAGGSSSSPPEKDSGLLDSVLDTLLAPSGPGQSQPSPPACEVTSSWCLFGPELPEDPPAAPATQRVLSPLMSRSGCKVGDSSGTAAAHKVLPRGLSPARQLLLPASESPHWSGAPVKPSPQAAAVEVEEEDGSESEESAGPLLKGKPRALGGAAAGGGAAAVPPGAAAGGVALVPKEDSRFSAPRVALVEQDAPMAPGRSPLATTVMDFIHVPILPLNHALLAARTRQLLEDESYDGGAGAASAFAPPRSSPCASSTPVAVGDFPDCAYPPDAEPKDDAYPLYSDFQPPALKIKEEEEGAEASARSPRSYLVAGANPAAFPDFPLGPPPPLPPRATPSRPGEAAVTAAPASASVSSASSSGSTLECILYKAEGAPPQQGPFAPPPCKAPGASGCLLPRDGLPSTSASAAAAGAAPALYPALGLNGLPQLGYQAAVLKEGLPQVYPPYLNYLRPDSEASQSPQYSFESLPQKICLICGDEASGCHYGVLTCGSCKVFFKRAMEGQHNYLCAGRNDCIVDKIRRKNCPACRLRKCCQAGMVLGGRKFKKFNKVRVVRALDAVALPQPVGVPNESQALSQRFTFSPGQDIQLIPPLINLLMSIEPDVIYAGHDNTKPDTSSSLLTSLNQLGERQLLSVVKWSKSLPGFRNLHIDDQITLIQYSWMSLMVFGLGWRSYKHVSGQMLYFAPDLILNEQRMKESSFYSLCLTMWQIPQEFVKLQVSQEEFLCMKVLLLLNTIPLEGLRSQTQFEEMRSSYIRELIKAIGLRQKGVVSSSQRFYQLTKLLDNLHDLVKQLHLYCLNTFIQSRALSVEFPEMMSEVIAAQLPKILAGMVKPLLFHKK
# Outline: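 HEK293T PR-UAS-bla, 2% CS-FBS; 6 hr plating, then cpd + R5020 (1 nM final), 16 hr 37C/5% CO2. B/G FRET substrate 2 h RT. Ratio ch2/ch1 vs DMSO; CellTiter-Glo viability multiplexed, autofluorescence checked.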
# [14] = TOX21_PR_BLA_Followup_Agonist_viability: Viability Assessment in the Tox21 HEK293 Progesterone Receptor (PR) Agonism Beta-lactamase Follow-Up Assay (AID 2283935; active = hit-call score of the fitted dose curve at least 0.9, where 1 is the maximum;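 note: cells exposed to compound for 16 hr at 37 °C; signal loss means lower viability so actives are cytotoxic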)
# Outline: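 HEK293T PR-UAS-bla, 3,000 cells/well, 2% CS-FBS; 6 hr pre-incubation; cpd in DMSO, 16 hr 37C; LiveBLAzer 2 hr RT, then CellTiter-Glo 30 min RT, luminescence. Decrease = lost viability.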
# [15] = TOX21_PR_BLA_Followup_Antagonist_viability: Viability Assessment in the Tox21 HEK293 Progesterone Receptor (PR) Antagonism Beta-lactamase Follow-Up Assay (AID 2283936; active = hit-call score of the fitted dose curve at least 0.9, where 1 is the maximum;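 note: hits lower the luminescence signal meaning cytotoxicity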)
# Outline: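 PR-UAS-bla HEK293T cells (3,000/well, 2% charcoal-stripped FBS) given compound plus R5020 agonist, 16 h at 37C. CellTiter-Glo added after bla read, 30 min at room temperature; luminescence loss indicates cytotoxicity.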
# PGR (gene 5241) [16] = biological target: PGR (gene 5241) (UniProt P06401); assay: TOX21_PR_LUC_Followup_Antagonist: Tox21 HEK293 Progesterone Receptor (PR) Antagonism Luciferase Follow-Up Assay (AID 2283938; active = hit-call score of the fitted dose curve at least 0.9, where 1 is the maximum;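 note: curve fitted upward as signal gain over DMSO baseline despite antagonist label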)
# Outline: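 Luminescence from ONE-Glo reagent, measured after 30 min at room temperature, served as readout. Cells (HEK293 carrying PR-A-luc) had been treated 16 h at 37C with DMSO-dissolved compounds. Activity was fitted against DMSO controls.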
# [17] = TOX21_PR_LUC_Followup_Agonist_viability: Viability Assessment in the Tox21 HEK293 Progesterone Receptor (PR) Agonism Luciferase Follow-Up Assay (AID 2283941; active = hit-call score of the fitted dose curve at least 0.9, where 1 is the maximum;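 note: loss of signal means cytotoxicity so actives lower viability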)
# Outline: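 Cells were kept 5 days in charcoal-stripped serum medium before plating HEK293-PR-A-luc at 3,000 cells/well. After 5 h they received DMSO-dissolved compound and incubated 16 h at 37C. Viability was taken from CellTiter-Glo ATP luminescence.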
smiles,measurement,setting,value
O=C1c2ccccc2C(=O)N1CCc1noc(-c2ccc(CN3CCCCCC3)s2)n1,AC50,[1],11.5 µM (active)
O=C1O[C@H]([C@@H](O)CO)C(O)=C1O,outcome,THRA (gene 7067),inactive
CCN(Cc1cccnc1)C(=O)c1cccc(Cl)c1[C@]1(C)C(=O)N(Cc2ccc(OC)cc2OC)c2ccc(Cl)cc21,outcome,[1],inactive
CCCCCCCCOc1ccc(C(=O)c2ccccc2)c(O)c1,AC50,[2],30.9 µM (active)
same,AC50,[3],27.4 µM (active)
same,AC50,[4],30.1 µM (active)
O=c1[nH]sc2ccccc12,outcome,[1],inactive
CC(C)(C)c1cc(/C=C2\SC(N)=NC2=O)cc(C(C)(C)C)c1O,AC50,[1],4.96 µM (active)
CC(C)(O)c1ccc(CNC(=O)c2cccnc2Oc2ccc3nonc3c2)cc1,outcome,[1],inactive
same,outcome,[5],inactive
same,outcome,[2],inactive
same,outcome,[3],inactive
same,AC50,[6],61.8 µM (active)
same,outcome,[7],inactive
same,AC50,[8],0.0934 µM (active)
same,AC50,[9],67.1 nM (active)
same,outcome,[4],inactive
same,AC50,[10],40.7 nM (active)
CCN(CC)C(=O)c1cc(S(=O)(=O)Cc2ccccc2)c(N2CCC(c3ccccc3)CC2)cc1N(CC)CCN(C)C,outcome,[1],inactive
O=C(O)c1ccccc1C(=O)OCc1ccccc1,outcome,[5],inactive
same,outcome,[2],inactive
same,outcome,[3],inactive
same,outcome,[11],inactive
same,outcome,[6],inactive
same,outcome,[7],inactive
same,outcome,[8],inactive
same,outcome,[4],inactive
same,outcome,[12],inactive
CC/C(=C(/CC)c1ccc(O)cc1)c1ccc(O)cc1,AC50,[1],9.92 µM (active)
same,AC50,[5],45 µM (active)
same,AC50,[6],34.8 µM (active)
same,AC50,[7],35.4 µM (active)
same,AC50,[8],84.6 µM (active)
same,outcome,[4],inactive
CN(C[C@@H](CC[N+]12CCC(C3CCCCC3)(CC1)CC2)c1ccc(Cl)c(Cl)c1)C(=O)c1cc(C(F)(F)F)cc(C(F)(F)F)c1,AC50,[1],10.5 µM (active)
O=C(OCCCCCCOC(=O)c1ccccc1)c1ccccc1,outcome,[1],inactive
Cc1cc2c(cc1C(F)(F)F)N(C(=O)Nc1ccc(Oc3cccnc3C)nc1)CC2,AC50,[1],8.93 µM (active)
Cc1ccc2oc(CN(Cc3ccccc3)C(=O)Nc3c(F)cc(F)cc3F)c(-c3ccc(Cl)cc3)c2c1,AC50,PGR (gene 5241) [13],1.95 µM (active)
same,outcome,[14],inactive
same,outcome,[15],inactive
same,AC50,PGR (gene 5241) [16],1.09 µM (active)
same,outcome,[17],inactive
CCCCOC(=O)c1ccc(O)cc1,outcome,[1],inactive
